For 14 compounds, inhibition results are on record in PubChem BioAssay.

Each structure is given as a SMILES string. Values without a mark were called inactive. The source made the active and inactive calls. Rule as the data show it, unless noted: active = inhibition above about 28%; inactive = the rest.

A short description of experiment [1]: StAR promoter reporter inhibitors, counter-screen for LRH-1 inverse agonist project, cell-based, luminescence, high throughput (AID 651611). As to conditions: StAR promoter luciferase reporter counterscreen, at 3.6 µM, stronger effect = higher value.
Experiment [2] deals with Nuclear receptor subfamily 5 group A member 2 (Homo sapiens) (UniProt O00482). The experiment can be described thus: NR5A2 activity suppression in reporter cells – cell-based, luminescence, confirmation (AID 651613; in the data active = inhibition above about 42%;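 also: HEK293T cells co-transfected with LRH-1 and StAR promoter luciferase reporter; 0% = vehicle wells and 100% = parental cells lacking receptor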). As to conditions: cell-based LRH-1 luciferase reporter, inverse agonism; at 3.6 µM; stronger effect = higher value. For orientation: Reporter assays use an easily measured gene product as a stand-in for the process of interest.

In experiment [3] the target is Steroidogenic factor 1 (Homo sapiens) (UniProt Q13285). The experiment can be described thus: inverse agonism at SF1 nuclear receptor – cell-based, luminescence, high throughput, counter-screen for LRH-1 inverse agonist project (AID 651614; in the data active = inhibition above about 44%;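 also: cells cotransfected with StAR promoter reporter and SF1 expression vector; 0% = vehicle on cells with receptor and 100% = vehicle on cells lacking receptor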). As to conditions: cell-based SF1 luciferase reporter, at 3.6 µM, stronger effect = higher value. Background: The purpose of a counterscreen is to sort out artefacts and off-target activity.

A short description of experiment [4]: compounds suppressing VP16-driven luciferase signal – cell-based, luminescence, high throughput, counter-screen for LRH-1 inverse agonist project (AID 651615; in the data active = inhibition above about 33%). The settings on record: Gal4-VP16 luciferase reporter cells, at 3.6 µM, stronger effect = higher value.

Nuclear receptor subfamily 5 group A member 2 (Homo sapiens), sequence (O00482 whole entry, looked up): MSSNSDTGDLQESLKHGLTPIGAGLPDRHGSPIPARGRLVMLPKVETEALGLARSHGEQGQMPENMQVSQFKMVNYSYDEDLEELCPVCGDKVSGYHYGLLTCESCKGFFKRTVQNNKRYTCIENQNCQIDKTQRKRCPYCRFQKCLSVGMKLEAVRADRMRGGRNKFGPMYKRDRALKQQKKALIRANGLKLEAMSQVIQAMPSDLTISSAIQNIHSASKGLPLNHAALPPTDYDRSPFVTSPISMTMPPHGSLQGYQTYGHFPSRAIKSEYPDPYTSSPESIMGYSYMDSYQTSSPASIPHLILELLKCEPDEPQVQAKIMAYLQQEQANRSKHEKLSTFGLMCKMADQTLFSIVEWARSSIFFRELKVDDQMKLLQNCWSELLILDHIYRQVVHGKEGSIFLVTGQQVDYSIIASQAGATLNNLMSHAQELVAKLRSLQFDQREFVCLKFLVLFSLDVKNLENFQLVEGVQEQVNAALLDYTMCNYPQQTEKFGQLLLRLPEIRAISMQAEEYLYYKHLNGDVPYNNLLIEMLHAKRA
Steroidogenic factor 1 (Homo sapiens), sequence (Q13285 whole entry, looked up): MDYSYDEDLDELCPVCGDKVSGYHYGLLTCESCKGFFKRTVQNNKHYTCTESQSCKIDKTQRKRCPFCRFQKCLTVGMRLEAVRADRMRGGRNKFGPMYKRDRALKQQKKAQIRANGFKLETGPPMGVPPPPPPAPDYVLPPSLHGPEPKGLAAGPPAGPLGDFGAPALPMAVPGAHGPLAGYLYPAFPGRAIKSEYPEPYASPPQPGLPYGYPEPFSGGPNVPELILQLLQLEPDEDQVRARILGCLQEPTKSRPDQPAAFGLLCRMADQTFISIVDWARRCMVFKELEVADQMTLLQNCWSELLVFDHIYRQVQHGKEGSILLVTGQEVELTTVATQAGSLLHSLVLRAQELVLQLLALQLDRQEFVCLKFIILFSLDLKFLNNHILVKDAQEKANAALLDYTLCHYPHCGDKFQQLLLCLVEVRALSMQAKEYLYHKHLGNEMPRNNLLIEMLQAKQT

Consider `O=C(CCl)Nc1cccc(Oc2cnccn2)c1`, for which the inhibition was 37.1% (active) in experiment [1], 69% (active) in experiment [2], 64.9% (active) in experiment [3] and -26.5% in experiment [4].
With `COc1ccc(C2=Nn3c(nnc3-c3ccncc3)SC2)cc1OC`, the inhibition was 24.5% in experiment [1], 48% (active) in experiment [2], 39.6% in experiment [3] and -2.76% in experiment [4].
On the same counts, the results for `Cc1cc2oc(=O)cc(C)c2cc1NC(=O)CCl` are 32.9% (active), 58.9% (active), 57.7% (active) and -57.1%.
On the same counts, the results for `COc1ccc(N2CCN(C(=O)c3ccc(CNS(=O)(=O)c4cccc(OC)c4)cc3)CC2)cc1` are 9.25%, 27.8%, 29.5% and 6.88%.
The like results for `CCCc1cc(=O)oc2cc3occ(C)c3cc12` were, in that order, -0.89%, 42.1% (active), 37.8% and 1.16%.
Take `COc1ccc(OC)c(CCNC(=O)C(C)n2nc(C)c3c(C)n(-c4ccc(C)cc4)nc3c2=O)c1` (stereo unspecified): the inhibition is 15.2% in experiment [1], 64% (active) in experiment [2], 55.6% (active) in experiment [3] and 51.2% (active) in experiment [4].
On to `O=[N+]([O-])c1cnccc1Nc1cccc(F)c1`, for which the inhibition was 11.5% in experiment [1], 62.3% (active) in experiment [2], 55.1% (active) in experiment [3] and 10% in experiment [4].
The like results for `CC12CCC(=O)N1c1c(sc3nc(N4CCOCC4)c4c(c13)CCCC4)C(=O)N2` (stereo unspecified) were, in that order, 11.1%, 63.7% (active), 53.7% (active) and -1.67%.
On the same counts, the results for `O=C(Nc1ccc2[nH]c(=O)[nH]c2c1)c1ccc([N+](=O)[O-])o1` are 7.96%, 65.1% (active), 65.8% (active) and -11.8%.
The like results for `COc1ccc(N2CCN(C(=O)CN3C(=O)NC4(CCCCCC4)C3=O)CC2)cc1` were, in that order, 7.32%, 46.6% (active), 43.3% (active) and -4.03%.
As for `O=C(Nc1cc(Cl)ccc1-n1cncn1)c1ccc([N+](=O)[O-])o1`, the inhibition in experiment [1] is 27%; in experiment [2], 61.9% (active); in experiment [3] it was 61.8% (active); in experiment [4], -24.7%.
With `CCN(CC)C1Oc2cc3c(cc2C(c2cc(OC)c(OC)c(OC)c2)C1C)OCO3` (stereo unspecified), the inhibition in experiment [1] is 31.5% (active); in experiment [2], 18.4%; in experiment [3], 29.8%; in experiment [4] it was 25.9%.
Turning to `O=NN(CCc1ccncc1)c1ccc(OCc2ccccc2)cc1`, the inhibition is 3.58% in experiment [1], 73.2% (active) in experiment [2], 66.6% (active) in experiment [3] and 50.5% (active) in experiment [4].
For the compound `Oc1ccccc1-c1nc(NCC2CCCO2)c2ccccc2n1` (stereo unspecified), the inhibition in experiment [1] was 26.3%; in experiment [2] it was 66.2% (active); in experiment [3], 58% (active); in experiment [4] it was -8%.

In general, inhibition refers to the relative decrease from the control value, in per cent.
